# From the supplement of paper PMC6897291
# Structures can show the parent of a compound that is named as a salt.
# Tests used:
# U-2932 [1] = assay: growth inhibition by drug alone (1 - RLU/untreated control) (fraction); higher = stronger inhibition; conditions: 177Lu-lilotomab satetraxetan 0 ug/ml
# How it was run: (§1)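 Plates pre-printed with the Selleck Cambridge Cancer Compound library at 10/100 nM (RIVA) or 10/1,000 nM (U-2932) received 3,000 cells/well. These cells had been washed after 18 h untreated or with a radiolabelled anti-CD37 antibody conjugate (~600 MBq/mg; 0.5 µg/ml RIVA, 1 µg/ml U-2932). Growth inhibition was obtained from RealTime-Glo luminescence in relation to untreated no-drug wells. Each daily read from day 3, taken after 1 h at 37°C, was converted as 1 − RLU/mean of 48 such wells per plate.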
# RIVA [2] = assay: as above; conditions: 177Lu-lilotomab satetraxetan 0 ug/ml
# How it was run: as §1
# U-2932 [3] = assay: growth inhibition by drug plus 177Lu-lilotomab satetraxetan (1 - RLU/untreated control) (fraction); higher = stronger inhibition; conditions: 177Lu-lilotomab satetraxetan 1 ug/ml
# How it was run: as §1
# RIVA [4] = assay: as above; conditions: 177Lu-lilotomab satetraxetan 0.5 ug/ml
# How it was run: as §1
SMILES,"growth inhibition by drug alone (U-2932 [1]; 10 nM, time (day): 3)","growth inhibition by drug alone (U-2932 [1]; 10 nM, time (day): 4)","growth inhibition by drug alone (U-2932 [1]; 10 nM, time (day): 5)","growth inhibition by drug alone (U-2932 [1]; 10 nM, time (day): 6)","growth inhibition by drug alone (U-2932 [1]; 1000 nM, time (day): 3)","growth inhibition by drug alone (U-2932 [1]; 1000 nM, time (day): 4)","growth inhibition by drug alone (U-2932 [1]; 1000 nM, time (day): 5)","growth inhibition by drug alone (U-2932 [1]; 1000 nM, time (day): 6)","growth inhibition by drug alone (RIVA [2]; 10 nM, time (day): 3)","growth inhibition by drug alone (RIVA [2]; 10 nM, time (day): 4)","growth inhibition by drug alone (RIVA [2]; 10 nM, time (day): 5)","growth inhibition by drug alone (RIVA [2]; 10 nM, time (day): 6)","growth inhibition by drug alone (RIVA [2]; 100 nM, time (day): 3)","growth inhibition by drug alone (RIVA [2]; 100 nM, time (day): 4)","growth inhibition by drug alone (RIVA [2]; 100 nM, time (day): 5)","growth inhibition by drug alone (RIVA [2]; 100 nM, time (day): 6)","growth inhibition by drug plus 177Lu-lilotomab satetraxetan (U-2932 [3]; 10 nM, time (day): 3)","growth inhibition by drug plus 177Lu-lilotomab satetraxetan (U-2932 [3]; 10 nM, time (day): 4)","growth inhibition by drug plus 177Lu-lilotomab satetraxetan (U-2932 [3]; 10 nM, time (day): 5)","growth inhibition by drug plus 177Lu-lilotomab satetraxetan (U-2932 [3]; 10 nM, time (day): 6)","growth inhibition by drug plus 177Lu-lilotomab satetraxetan (U-2932 [3]; 1000 nM, time (day): 3)","growth inhibition by drug plus 177Lu-lilotomab satetraxetan (U-2932 [3]; 1000 nM, time (day): 4)","growth inhibition by drug plus 177Lu-lilotomab satetraxetan (U-2932 [3]; 1000 nM, time (day): 5)","growth inhibition by drug plus 177Lu-lilotomab satetraxetan (U-2932 [3]; 1000 nM, time (day): 6)","growth inhibition by drug plus 177Lu-lilotomab satetraxetan (RIVA [4]; 10 nM, time (day): 3)","growth inhibition by drug plus 177Lu-lilotomab satetraxetan (RIVA [4]; 10 nM, time (day): 4)","growth inhibition by drug plus 177Lu-lilotomab satetraxetan (RIVA [4]; 10 nM, time (day): 5)","growth inhibition by drug plus 177Lu-lilotomab satetraxetan (RIVA [4]; 10 nM, time (day): 6)","growth inhibition by drug plus 177Lu-lilotomab satetraxetan (RIVA [4]; 100 nM, time (day): 3)","growth inhibition by drug plus 177Lu-lilotomab satetraxetan (RIVA [4]; 100 nM, time (day): 4)","growth inhibition by drug plus 177Lu-lilotomab satetraxetan (RIVA [4]; 100 nM, time (day): 5)","growth inhibition by drug plus 177Lu-lilotomab satetraxetan (RIVA [4]; 100 nM, time (day): 6)"
CO[C@H]1/C=C\C=C(/C)C(=O)NC2=CC(=O)C(NCCN(C)C)=C(C[C@@H](C)C[C@H](OC)[C@H](O)[C@@H](C)/C=C(\C)[C@@H]1OC(N)=O)C2=O [17-DMAG HCl (Alvespimycin)],0.163,0.099,-0.033,-0.0727,0.944,0.979,0.985,0.986,0.132,0.103,0.0633,-0.0974,0.922,0.953,0.961,0.96,0.0703,0.119,0.177,0.21,0.956,0.982,0.988,0.99,–,–,–,–,–,–,–,–
COc1ccccc1OCC(O)CN1CCN(CC(=O)Nc2c(C)cccc2C)CC1 (stereo not given) [Ranolazine (Ranexa)],0.0363,0.0222,-0.0749,-0.119,-0.0415,-0.0106,-0.0786,-0.23,0.0348,-0.0338,-0.102,-0.328,-0.11,-0.146,-0.161,-0.223,-0.0197,0.00637,0.00274,0.118,-0.0847,8.82e-05,-0.0142,-0.000571,0.412,0.527,0.544,0.551,0.294,0.438,0.446,0.418
CC(=O)Nc1nc(C)c(-c2ccc(Cl)c(S(=O)(=O)NCCO)c2)s1,–,–,–,–,–,–,–,–,0.0212,0.026,-0.0187,-0.271,-0.0771,-0.0663,-0.1,-0.193,-0.0326,0.00318,0.0521,0.103,0.423,0.467,0.424,0.489,0.348,0.493,0.527,0.549,0.317,0.471,0.448,0.434
Nc1ncn([C@H]2C[C@H](O)[C@@H](CO)O2)c(=O)n1 [Decitabine],–,–,–,–,–,–,–,–,–,–,–,–,–,–,–,–,0.0943,0.11,0.126,0.167,0.13,0.49,0.632,0.753,0.474,0.558,0.569,0.567,0.496,0.556,0.566,0.53
O=C(NCCS(=O)(=O)c1ccc(C(F)(F)F)cn1)c1ccc(Cl)cc1,–,–,–,–,–,–,–,–,-0.0219,-0.049,-0.0699,-0.142,-0.409,-0.334,-0.354,-0.458,-0.0322,0.0392,0.0668,0.0664,-0.0112,0.0515,0.0729,0.179,0.548,0.553,0.579,0.579,0.416,0.503,0.517,0.521
